Data: PubChem BioAssay AID1159580 (chemical genetic matrix, 2015)
Among all 5,500 compounds or so, about 2,000 (36%) were called active. Not shown: some 18% with an inconclusive outcome. Rule as the data show it: active = normalized growth mostly below about 0.91 (no sharp cut-off); inconclusive = no clear call, values can overlap the other calls; inactive = mostly above about 0.92. This is one part of the list.

Assay: chemical genetic growth profiling, strain panel (AID 1159580);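 also: tested at 20 µM; growth read once vehicle control cultures reached saturation at 30 °C; 1 = growth at the plate median or of vehicle wells; lower values mean less growth of the strain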
Conditions: S. cerevisiae deletion strains, growth OD
[1] = locus YAL021C, strain ccr4, hits give low values
[2] = locus YAL026C, strain drs2, hits give low values
[3] = locus YAL030W, strain snc1, hits give low values
[4] = locus YBL061C, strain skt5, hits give low values
[5] = locus YBR009C, strain hhf1, hits give low values
[6] = locus YBR023C, strain chs3, hits give low values
[7] = locus YBR171W, strain sec66, hits give low values
[8] = locus YBR231C, strain swc5, hits give low values
[9] = locus YBR279W, strain paf1, hits give low values
[10] = locus YCL011C, strain gbp2, hits give low values
[11] = locus YCL016C, strain dcc1, hits give low values
[12] = locus YCL061C, strain MRC1, hits give low values
[13] = locus YCL069W, strain vba3, hits give low values
[14] = locus YCR088W, strain abp1, hits give low values
[15] = locus YDL005C, strain med2, hits give low values
[16] = locus YDL040C, strain nat1, hits give low values
[17] = locus YDR001C, strain nth1, hits give low values
[18] = locus YDR069C, strain doa4, hits give low values
[19] = locus YDR137W, strain rgp1, hits give low values
[20] = locus YDR159W, strain sac3, hits give low values
[21] = locus YDR297W, strain sur2, hits give low values
[22] = locus YDR334W, strain swr1, hits give low values
[23] = locus YDR335W, strain msn5, hits give low values
[24] = locus YDR392W, strain spt3, hits give low values
[25] = locus YEL003W, strain gim4, hits give low values
[26] = locus YEL037C, strain rad23, hits give low values
[27] = locus YEL061C, strain CIN8 (second series), hits give low values
[28] = locus YER015W, strain faa2, hits give low values
[29] = locus YER016W, strain bim1, hits give low values
[30] = locus YER111C, strain swi4, hits give low values
[31] = locus YER155C, strain BEM2 (second series), hits give low values
[32] = locus YFR010W, strain ubp6, hits give low values
[33] = locus YGL167C, strain pmr1, hits give low values
[34] = locus YGL173C, strain kem1, hits give low values
[35] = locus YGL227W, strain vid30, hits give low values
[36] = locus YGL240W, strain doc1, hits give low values
[37] = locus YGL253W, strain hxk2, hits give low values
[38] = locus YHR013C, strain ard1, hits give low values
[39] = locus YHR027C, strain rpn1, hits give low values
[40] = locus YHR030C, strain SLT2, hits give low values
[41] = locus YHR079C, strain IRE1, hits give low values
[42] = locus YHR142W, strain chs7, hits give low values
[43] = locus YJL092W, strain hpr5, hits give low values
[44] = locus YJL095W, strain BCK1 (second series), hits give low values
[45] = locus YJL095W, strain BCK1, hits give low values
[46] = locus YJL115W, strain asf1, hits give low values
[47] = locus YJL129C, strain trk1, hits give low values
[48] = locus YJL154C, strain vps35, hits give low values
[49] = locus YJL164C, strain tpk1, hits give low values
[50] = locus YJL166W, strain qcr8, hits give low values
[51] = locus YJR066W, strain TOR1, hits give low values
[52] = locus YKL160W, strain elf1, hits give low values
[53] = locus YKR026C, strain gcn3, hits give low values
[54] = locus YKR091W, strain srl3, hits give low values
[55] = locus YLL001W, strain dnm1, hits give low values
[56] = locus YLL026W, hits give low values
[57] = locus YLL041C, strain sdh2, hits give low values
[58] = locus YLR027C, strain aat2, hits give low values
[59] = locus YLR113W, strain HOG1, hits give low values
[60] = locus YLR221C, strain rsa3, hits give low values
[61] = locus YLR258W, strain gsy2, hits give low values
[62] = locus YLR262C, strain YPT6 (second series), hits give low values
[63] = locus YLR320W, strain mms22, hits give low values
[64] = locus YLR342W, strain FKS1, hits give low values
[65] = locus YLR357W, strain rsc2, hits give low values
[66] = locus YLR370C, strain arc18, hits give low values
[67] = locus YLR384C, strain iki3, hits give low values
[68] = locus YML120C, strain ndi1, hits give low values
[69] = locus YMR058W, strain fet3, hits give low values
[70] = locus YMR125W, strain sto1, hits give low values
[71] = locus YMR129W, hits give low values
[72] = locus YMR205C, strain PFK2, hits give low values
[73] = locus YMR231W, strain pep5, hits give low values
[74] = locus YNL071W, strain lat1, hits give low values
[75] = locus YNL183C, strain NPR1, hits give low values
[76] = locus YNL209W, strain ssb2, hits give low values
[77] = locus YNL248C, strain rpa49, hits give low values
[78] = locus YNL322C, strain KRE1 (second series), hits give low values
[79] = locus YNR049C, strain mso1, hits give low values
[80] = locus YOR001W, strain rrp6, hits give low values
[81] = locus YOR070C, strain gyp1, hits give low values
[82] = locus YOR080W, strain dia2, hits give low values
[83] = locus YOR083W, strain WHI5, hits give low values
[84] = locus YOR106W, strain vam3, hits give low values
[85] = locus YOR231W, strain MKK1, hits give low values
[86] = locus YOR265W, strain rbl2, hits give low values
[87] = locus YOR270C, strain vph1, hits give low values
[88] = locus YOR290C, strain snf2, hits give low values
[89] = locus YPL051W, strain arl3, hits give low values
[90] = locus YPL078C, strain atp4, hits give low values
[91] = locus YPL106C, strain sse1, hits give low values
[92] = locus YPL240C, strain hsp82, hits give low values
[93] = locus YPL256C, strain CLN2, hits give low values

Measured: normalized growth

C[C@H]1COC2=C1C(=O)C(=O)c1c2ccc2c1CCCC2(C)C
active: [1] 0.859 | [2] 0.583 | [3] 0.858 | [4] 0.725 | [5] 0.534 | [6] 0.783 | [7] 0.808 | [8] 0.675 | [9] 0.725 | [10] 0.65 | [11] 0.691 | [12] 0.668 | [13] 0.659 | [14] 0.866 | [15] 0.828 | [16] 0.9 | [17] 0.913 | [18] 0.868 | [19] 0.23 | [20] 0.301 | locus YDR195W, strain ref2 0.823 | [21] 0.75 | [22] 0.729 | [23] 0.658 | [24] 0.0851 | [25] 0.77 | [26] 0.883 | [27] 0.527 | [28] 0.845 | [29] 0.666 | [30] 0.478 | [31] 0.334 | [32] 0.871 | [34] 0.801 | [35] 0.546 | [36] 0.649 | [37] 0.545 | [38] 0.604 | [39] 0.872 | [40] 0.139 | [41] 0.25 | [42] 0.379 | [43] 0.871 | [44] 0.408 | [45] 0.31 | [46] 0.886 | [47] 0.22 | [48] 0.913 | [49] 0.69 | [50] 0.349 | [51] 0.701 | [52] 0.462 | [53] 0.853 | [54] 0.893 | [55] 0.819 | [56] 0.843 | [57] 0.901 | [58] 0.662 | [59] 0.208 | [60] 0.662 | [61] 0.723 | [62] 0.2 | [63] 0.613 | [64] 0.626 | [66] 0.806 | [67] 0.904 | [68] 0.371 | [69] 0.619 | [70] 0.476 | [71] 0.824 | [72] 0.531 | [73] 0.714 | [74] 0.18 | [75] 0.666 | [76] 0.817 | [77] 0.735 | [78] 0.801 | [79] 0.903 | [80] 0.608 | [81] 0.752 | [82] 0.912 | [83] 0.712 | [84] 0.581 | [85] 0.213 | [86] 0.895 | [87] 0.543 | [88] 0.775 | [89] 0.549 | [90] 0.453 | [91] 0.537 | [92] 0.761 | [93] 0.19
inactive: [33] 0.936 | [65] 0.934

Cc1cccc2c3c(ccc12)C1=C(C(=O)C3=O)C(C)CO1 (stereo not given)
active: [40] 0.128 | [41] 0.174 | [45] 0.263 | [51] 0.756 | [59] 0.163 | [75] 0.72 | [85] 0.133 | [93] 0.141

Cc1coc2c1C(=O)C(=O)c1c-2ccc2c1CCCC2(C)C
active: [2] 0.869 | [5] 0.882 | [8] 0.815 | [11] 0.904 | [12] 0.91 | [19] 0.439 | [20] 0.582 | [24] 0.196 | [25] 0.903 | [27] 0.905 | [31] 0.592 | [36] 0.801 | [37] 0.828 | [38] 0.815 | [40] 0.81 | [42] 0.868 | [45] 0.855 | [47] 0.738 | [52] 0.886 | [55] 0.886 | [58] 0.911 | [59] 0.821 | [60] 0.873 | [62] 0.485 | [63] 0.79 | [64] 0.904 | [68] 0.905 | [72] 0.735 | [74] 0.766 | [75] 0.82 | [81] 0.911 | [84] 0.852 | [89] 0.913 | [90] 0.853
inactive: [1] 0.912 | [3] 0.936 | [4] 0.968 | [6] 0.951 | [7] 0.916 | [9] 0.944 | [10] 0.913 | [13] 0.95 | [14] 0.955 | [15] 0.945 | [16] 0.948 | [17] 0.949 | [18] 0.925 | locus YDR195W, strain ref2 0.989 | [21] 0.951 | [22] 0.923 | [23] 0.929 | [26] 0.947 | [28] 0.951 | [29] 0.926 | [30] 0.953 | [32] 0.902 | [33] 0.946 | [34] 0.97 | [35] 0.962 | [39] 0.957 | [41] 0.859 | [43] 0.94 | [44] 0.925 | [46] 0.953 | [48] 0.957 | [49] 0.927 | [50] 0.94 | locus YJL187C, strain SWE1, hits give low values 0.965 | [51] 0.835 | [53] 0.943 | [54] 0.946 | [56] 0.936 | [57] 0.958 | [61] 0.964 | [65] 1.07 | [66] 0.927 | [67] 0.96 | [69] 0.913 | [70] 0.975 | [71] 0.938 | [73] 0.953 | [76] 0.954 | [77] 1.03 | [78] 0.949 | [79] 0.954 | [80] 0.927 | [82] 0.949 | [83] 0.928 | [85] 0.867 | [86] 0.948 | [87] 0.809 | [88] 0.958 | [91] 0.852 | [92] 0.944 | [93] 0.894

Cc1c(S(=O)(=O)O)oc2c1C(=O)C(=O)c1c-2ccc2c1CCCC2(C)C
active: [3] 0.92 | [5] 0.885 | [8] 0.889 | [10] 0.861 | [18] 0.874 | [19] 0.631 | [20] 0.808 | [24] 0.586 | [31] 0.779 | [36] 0.817 | [44] 0.912 | [47] 0.859 | [50] 0.893 | [52] 0.896 | [56] 0.924 | [58] 0.9 | [60] 0.891 | [62] 0.57 | [63] 0.871 | [68] 0.9 | [69] 0.839 | [71] 0.918 | [74] 0.726 | [83] 0.856 | [84] 0.821 | [89] 0.873 | [92] 0.921
inactive: [1] 0.946 | [2] 0.923 | [4] 0.954 | [6] 0.943 | [7] 0.937 | [9] 0.985 | [11] 0.958 | [13] 0.983 | [14] 0.946 | [15] 0.963 | [16] 0.959 | [17] 0.955 | locus YDR195W, strain ref2 0.974 | [21] 0.939 | [22] 0.924 | [23] 0.962 | [25] 0.928 | [26] 0.947 | [27] 0.956 | [28] 0.93 | [29] 0.94 | [30] 0.965 | [32] 0.943 | [33] 0.928 | [34] 0.965 | [35] 0.968 | [37] 0.982 | [38] 0.913 | [39] 0.962 | [40] 0.982 | [41] 0.959 | [42] 0.994 | [43] 0.956 | [45] 0.979 | [46] 0.952 | [48] 0.969 | [49] 0.918 | [51] 0.934 | [53] 0.932 | [54] 0.95 | [55] 0.962 | [57] 0.938 | [59] 0.967 | [61] 0.95 | [64] 0.916 | [65] 0.905 | [66] 0.949 | [67] 0.926 | [70] 1 | [72] 0.912 | [73] 0.933 | [75] 0.932 | [76] 0.955 | [77] 0.962 | [78] 0.916 | [79] 0.976 | [80] 0.935 | [81] 0.949 | [82] 0.93 | [85] 0.98 | [86] 0.937 | [87] 0.956 | [88] 0.95 | [90] 0.931 | [91] 0.857 | [93] 0.968
